Experimental findings from ChEMBL document CHEMBL4513146, “CO-ADD screening of Karazin Kharkiv National University (Ukraine) compounds” are described below.

Entries with a potency or affinity are not part of this list.

One assay has as its system Staphylococcus aureus. To be noted: Concentration 32 ug.mL-1;; ASSAY_TEST Inhibition of Bacterial Growth; detection method Absorption (OD600); MEDIA CAMHB; plate type 384well; NBS; CORNING #3640; time 18 hr.
The next assay relates to Escherichia coli. To be noted: Concentration 32 ug.mL-1;; ASSAY_TEST Inhibition of Bacterial Growth; detection method Absorption (OD600); MEDIA CAMHB; plate type 384well; NBS; CORNING #3640; time 18 hr.

As for `O=C(CSc1nnc2c3cc(-c4ccccc4)nn3ccn12)NCc1ccc(Cl)cc1`, the Inhibition (in general, the relative decrease from the control value, in per cent) is 6.91% with Staphylococcus aureus and -1.12% in the assay with Escherichia coli.

With `CCCCn1c(=O)c2sccc2n2c(=O)n(CC(=O)NC(C)CC)nc12` (configuration not stated), the results for the Inhibition in the assay with Staphylococcus aureus and with Escherichia coli were -5.96% and -9.68%, respectively.

For the compound `COc1ccc(NC(=O)Cn2nc3ccc(SC4CCCCC4)nn3c2=O)cc1OC`, the Inhibition with Staphylococcus aureus is listed as 3.6%; in the assay with Escherichia coli, -2.79%.

`COc1ccc(NC(=O)Cn2nc3ccc(SC(C)(C)C)nn3c2=O)cc1OC`: the Inhibition in the assay with Staphylococcus aureus is listed as 4.97%; in the assay on Escherichia coli, 2.49%.

`COc1cccc(CNC(=O)CSc2nnc3c(=O)n(-c4ccc(F)cc4)ccn23)c1OC`: the Inhibition in the assay with Staphylococcus aureus is 19.94%; in the assay with Escherichia coli, 2.01%.

As for `COc1ccc(CNC(=O)CSc2nnc3c4cc(-c5ccc(OC)cc5)nn4ccn23)cc1`, the Inhibition in the assay on Staphylococcus aureus stood at 4.43%; in the assay with Escherichia coli it was 0.23%.

In the case of `Cc1ccc(NC(=O)Cn2nc3c(Oc4cccc(C)c4C)nccn3c2=O)c(Br)c1`, the Inhibition is reported as 0.42% in the assay on Staphylococcus aureus and -4.42% in the assay with Escherichia coli.

As to `COc1cccc(Cn2nc3n(CCC(=O)NC4CCCCC4)c(=O)c4ccccc4n3c2=O)c1`, the Inhibition in the assay on Staphylococcus aureus was 6.84%; with Escherichia coli, -3.05%.

Regarding `CCOc1ccc(-n2ccn3c(SCC(=O)Nc4ccc(Cl)cc4)nnc3c2=O)cc1`, the Inhibition is recorded as 4.06% in the assay on Staphylococcus aureus and -5.21% with Escherichia coli.

As to `CCCCc1ccc(NC(=O)Cn2c(=O)c3nnc(CCC)n3c3ccccc32)cc1`, the results for the Inhibition in the assay on Staphylococcus aureus and in the assay on Escherichia coli were 2.94% and -1.42%, respectively.

On to `CC(C)NC(=O)CSc1nnc2c(=O)n(-c3ccccc3)ccn12`, for which the results for the Inhibition with Staphylococcus aureus and in the assay with Escherichia coli were -3.39% and 1.35%, respectively.

With `CCCc1nnc2c(=O)n(CC(=O)Nc3ccc(Br)cc3F)c3ccccc3n12`, the Inhibition was -16.77% in the assay on Staphylococcus aureus and -13.67% with Escherichia coli.

As to `COc1ccc(-n2ccn3c(=O)n(Cc4cc(C)ccc4C)nc3c2=O)cc1Cl`, the figures for the Inhibition in the assay with Staphylococcus aureus and in the assay on Escherichia coli were 5.41% and -0.01%, respectively.

With `Cc1ccc(-c2cc3c4nn(CC(=O)Nc5ccc(Cl)cc5)c(=O)n4ccn3n2)cc1C`, the Inhibition in the assay on Staphylococcus aureus is reported as -15.51%; in the assay on Escherichia coli, -16.09%.

For the compound `Cc1nnc2ccc(S(=O)(=O)N(Cc3cccc(F)c3)c3cccc(F)c3)cn12`, the Inhibition in the assay with Staphylococcus aureus is on record as -4.62%; with Escherichia coli, -13.2%.

Take `O=C(Cn1nc2ccc(-c3ccccc3)nn2c1=O)Nc1cccc(Cl)c1`: the Inhibition with Staphylococcus aureus is given as -4.62%; with Escherichia coli, -11.73%.
